The target in test [1] is CDK3/Cyclin E (Homo sapiens) (UniProt P24864+Q00526). The conditions noted are these: at 1 µM.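 Also: each figure is a mean percent inhibition of the CDK3/cyclin E complex.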
In test [2] the target is Cyclin-dependent kinase 4 (Homo sapiens) (UniProt P11802). The conditions noted are these: at 0.1 µM.
Test [3] shares this target. The following applies: at 1 µM.
For test [4], the target named is Cyclin-dependent kinase 5 (Homo sapiens) (UniProt Q00535). The following applies: at 0.1 µM.
Test [5] has the same target. The following applies: at 1 µM.
For test [6], the target named is Cyclin-dependent kinase 6 (Homo sapiens) (UniProt Q00534). The conditions noted are these: at 0.1 µM.
Test [7] shares this target. The conditions noted are these: at 1 µM.
Test [8] has as its target Dual specificity protein kinase CLK2 (Homo sapiens) (UniProt P49760). The following applies: at 0.1 µM.
For test [9] the target is unchanged. The following applies: at 1 µM.
For test [10], the target named is Dual specificity protein kinase CLK3 (Homo sapiens) (UniProt P49761). The following applies: at 0.1 µM.

The structures appear in SMILES notation.

Sequence of CDK3/Cyclin E (Homo sapiens) (P24864 whole entry, looked up): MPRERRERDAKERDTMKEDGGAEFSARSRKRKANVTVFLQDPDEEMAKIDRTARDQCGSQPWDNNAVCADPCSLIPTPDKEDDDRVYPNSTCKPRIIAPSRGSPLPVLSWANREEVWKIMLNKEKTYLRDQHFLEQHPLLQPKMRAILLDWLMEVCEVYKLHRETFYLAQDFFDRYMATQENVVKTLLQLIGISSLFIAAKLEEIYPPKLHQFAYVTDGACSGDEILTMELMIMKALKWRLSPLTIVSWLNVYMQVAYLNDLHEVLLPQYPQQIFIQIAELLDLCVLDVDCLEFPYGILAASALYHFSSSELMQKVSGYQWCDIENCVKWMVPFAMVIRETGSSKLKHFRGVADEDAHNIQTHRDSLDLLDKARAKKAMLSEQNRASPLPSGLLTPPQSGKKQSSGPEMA
Sequence of CDK3/Cyclin E (Homo sapiens) (Q00526 whole entry, looked up): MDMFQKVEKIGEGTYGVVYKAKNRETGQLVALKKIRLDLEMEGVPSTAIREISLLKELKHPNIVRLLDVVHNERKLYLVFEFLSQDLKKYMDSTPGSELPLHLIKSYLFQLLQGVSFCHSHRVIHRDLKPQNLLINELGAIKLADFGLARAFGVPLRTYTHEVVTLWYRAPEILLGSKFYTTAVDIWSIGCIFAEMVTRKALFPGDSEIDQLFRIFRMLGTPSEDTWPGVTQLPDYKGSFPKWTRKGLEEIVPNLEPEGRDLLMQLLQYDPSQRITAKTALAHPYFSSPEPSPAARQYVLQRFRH
Sequence of Dual specificity protein kinase CLK3 (Homo sapiens) (P49761 whole entry, looked up): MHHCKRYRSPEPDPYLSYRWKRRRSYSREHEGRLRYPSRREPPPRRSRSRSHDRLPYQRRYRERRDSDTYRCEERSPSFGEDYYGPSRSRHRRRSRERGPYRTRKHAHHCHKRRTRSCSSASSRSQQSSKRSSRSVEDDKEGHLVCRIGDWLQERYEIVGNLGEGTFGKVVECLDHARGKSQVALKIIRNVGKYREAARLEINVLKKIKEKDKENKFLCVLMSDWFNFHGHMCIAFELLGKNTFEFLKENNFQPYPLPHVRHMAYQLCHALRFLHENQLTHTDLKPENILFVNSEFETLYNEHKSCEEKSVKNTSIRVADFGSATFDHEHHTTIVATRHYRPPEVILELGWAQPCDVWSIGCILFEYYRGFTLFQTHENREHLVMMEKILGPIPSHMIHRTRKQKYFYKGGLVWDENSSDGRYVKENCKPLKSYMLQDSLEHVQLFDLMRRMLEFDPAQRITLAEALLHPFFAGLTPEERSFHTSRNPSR
Sequence of Cyclin-dependent kinase 4 (Homo sapiens) (P11802 whole entry): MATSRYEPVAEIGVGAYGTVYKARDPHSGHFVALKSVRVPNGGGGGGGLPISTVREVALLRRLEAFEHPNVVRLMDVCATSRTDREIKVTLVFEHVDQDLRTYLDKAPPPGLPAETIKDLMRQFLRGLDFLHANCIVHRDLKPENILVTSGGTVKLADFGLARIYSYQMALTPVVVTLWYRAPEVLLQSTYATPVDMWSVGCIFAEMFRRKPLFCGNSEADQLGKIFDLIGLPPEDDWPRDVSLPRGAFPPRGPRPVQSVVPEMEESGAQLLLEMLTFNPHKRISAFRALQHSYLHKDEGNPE
Sequence of Dual specificity protein kinase CLK2 (Homo sapiens) (P49760 whole entry, looked up): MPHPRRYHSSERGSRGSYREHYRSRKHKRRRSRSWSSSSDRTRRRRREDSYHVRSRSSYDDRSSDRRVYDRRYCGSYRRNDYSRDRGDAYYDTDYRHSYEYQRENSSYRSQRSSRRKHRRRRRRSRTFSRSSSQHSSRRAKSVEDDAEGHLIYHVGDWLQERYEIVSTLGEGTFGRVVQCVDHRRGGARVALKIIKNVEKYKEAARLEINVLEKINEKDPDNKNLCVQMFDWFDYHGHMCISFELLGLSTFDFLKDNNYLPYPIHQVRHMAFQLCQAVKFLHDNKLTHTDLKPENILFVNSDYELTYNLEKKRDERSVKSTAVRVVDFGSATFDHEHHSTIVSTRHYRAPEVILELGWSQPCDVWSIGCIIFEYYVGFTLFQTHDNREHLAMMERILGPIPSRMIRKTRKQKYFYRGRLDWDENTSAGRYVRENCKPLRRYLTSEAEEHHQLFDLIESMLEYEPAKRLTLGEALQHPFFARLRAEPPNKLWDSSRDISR
Sequence of Cyclin-dependent kinase 5 (Homo sapiens) (Q00535 whole entry, looked up): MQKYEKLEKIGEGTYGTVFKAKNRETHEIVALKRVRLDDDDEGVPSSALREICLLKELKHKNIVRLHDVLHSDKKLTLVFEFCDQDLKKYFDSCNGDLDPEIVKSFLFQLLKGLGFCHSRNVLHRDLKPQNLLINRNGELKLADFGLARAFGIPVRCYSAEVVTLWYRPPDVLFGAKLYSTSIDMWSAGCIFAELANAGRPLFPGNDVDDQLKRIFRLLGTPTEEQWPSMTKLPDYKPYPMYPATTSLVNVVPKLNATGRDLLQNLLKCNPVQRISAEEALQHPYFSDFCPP
Sequence of Cyclin-dependent kinase 6 (Homo sapiens) (Q00534 whole entry): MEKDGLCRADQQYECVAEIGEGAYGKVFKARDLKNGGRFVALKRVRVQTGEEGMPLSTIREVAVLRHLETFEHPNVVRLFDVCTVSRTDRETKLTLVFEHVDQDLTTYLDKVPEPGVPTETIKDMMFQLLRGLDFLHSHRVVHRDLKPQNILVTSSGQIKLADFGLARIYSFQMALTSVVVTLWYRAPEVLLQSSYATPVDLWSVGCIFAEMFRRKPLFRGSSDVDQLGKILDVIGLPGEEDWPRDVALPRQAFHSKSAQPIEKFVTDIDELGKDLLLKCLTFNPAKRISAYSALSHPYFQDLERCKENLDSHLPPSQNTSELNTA

By inhibition is commonly meant the relative decrease from the control value, in per cent. As to `COc1ccc(-c2ccncc2)cc1C(N)=O`, the inhibition in test [1] was -1.43%; in [2], 3.41%; in test [3] it was 3.66%; in [4], 0.56%; in [5] it was 1.7%; in test [6], -5.08%. Further, the inhibition in test [7] amounted to 0.48%; in [8], 0.6%; in test [9] it was 2.96%; in [10], 2.01%.

Regarding `CCCN1CCC(Oc2cc(Nc3nc(Nc4cccc(F)c4C(N)=O)c4cc[nH]c4n3)c(OC)cc2Cl)CC1`, the inhibition is 1.54% in [1]; 0.37% in test [2]; 3.08% in [3]; 0.2% in [4]; 0.45% in [5]; 0.9% in test [6]. Also, the inhibition in [7] worked out at 2.04%; in test [8], 9.9%; in [9], 49.3%; in [10], 0.11%.

As for `CCn1c(-c2nonc2N)nc2cncc(C(=O)N3CC[C@H](N)C3)c21`, the inhibition in test [1] is -2.13%; in test [2], 2.98%; in test [3], 2.35%; in [4], 0.46%; in test [5], 0.69%; in test [6], -1.51%. Also, the inhibition was determined as 4.8% in [7], 5.07% in test [8], 21.6% in test [9] and 1.31% in test [10].

In the case of `CCc1cccc(NC(=O)Nc2ccc(Oc3ccc4nc(NC(=O)OC)[nH]c4c3)cc2)c1`, the inhibition in test [1] was -1.16%; in test [2] it was 0.97%; in test [3], 1.5%; in test [4] it was -0.16%; in test [5], -0.09%; in [6], 7.42%. The inhibition in [7] turned out to be 1.51%; in test [8], 0.09%; in test [9] it was 1.38%; in test [10], 0.3%.

`COC(=O)Nc1nc2cc(Oc3ccc(NC(=O)Nc4cccc(C(=O)O)c4)cc3)ccc2[nH]1`: the inhibition is -0.13% in [1]; -1.05% in [2]; 2.01% in [3]; -1.87% in test [4]; -0.58% in test [5]; 4.45% in test [6]. Besides, the inhibition is 2.67% in test [7], 2.17% in test [8], 0.77% in test [9] and -3.22% in [10].

As for `CC(C)=Cc1cccc2c1/C(=N/Nc1ccc(S(N)(=O)=O)cc1)C(=O)N2`, the inhibition in test [1] was 99.1%; in test [2] it was 34.3%; in test [3] it was 68.9%; in test [4], 39.7%; in test [5], 73.3%; in test [6], 63.6%. For the same compound, the inhibition in [7] is 91.4%; in test [8] it was 1.69%; in test [9], 7.38%; in test [10], -6.71%.

As to `COc1ccc(COc2ccc(Cc3cnc(N)nc3N)cc2OC)cc1`, the inhibition in [1] was 1.92%; in test [2] it was 1.7%; in test [3], 3.6%; in test [4], 2.15%; in [5], 2.03%; in test [6], 1.93%. For the same compound, the inhibition in [7] was 3.33%; in test [8] it was 2.03%; in test [9] it was 1.66%; in [10], -0.25%.

As for `COc1cc2c(cc1Nc1nc(N3CCc4ccccc43)c3cc[nH]c3n1)N(C(=O)CN(C)C)CC2`, the inhibition was 1.66% in test [1]; 2.1% in test [2]; 3.3% in test [3]; 0.44% in test [4]; 0.4% in [5]; 0.95% in [6]. The inhibition in test [7] stood at 1.09%; in [8], 7.85%; in test [9], 44.4%; in [10] it was 0.14%.

On to `NS(=O)(=O)c1cccc(-c2ccc3c(NC(=O)C4CC4)n[nH]c3c2)c1`, for which the inhibition in test [1] was 1.71%; in test [2] it was -1.17%; in test [3] it was 1.45%; in [4], 0.87%; in [5], 1.78%; in test [6] it was -1.94%. The inhibition is 6.01% in test [7], -0.55% in [8], -0.78% in test [9] and 0.83% in [10].

As to `Cc1ccc(C(=O)NC2CCCCC2)cc1-c1ccc(C(=O)NCC2CC2)cc1`, the inhibition in test [1] worked out at 0.7%; in test [2], 2.37%; in test [3] it was 2.51%; in [4], 1.19%; in [5] it was 1.18%; in test [6] it was 3.79%. Moreover, the inhibition in test [7] is 0.76%; in test [8], 2.01%; in test [9], 2.19%; in [10], 0.94%.

Regarding `CCCN1CCC=C(c2ccc(Nc3nc(Nc4ccccc4C(N)=O)c4cc[nH]c4n3)c(C)c2)C1`, the inhibition is 4.3% in test [1]; 4.35% in [2]; 10.9% in test [3]; 1.88% in test [4]; 9.85% in test [5]; 0.69% in test [6]. In addition, the inhibition was 5.64% in [7], 38.2% in test [8], 88.9% in [9] and -0.17% in test [10].

Turning to `O=C1NC(=O)C(c2ccccc2Cl)=C1Nc1cccc(O)c1`, the inhibition amounted to 19.4% in test [1]; 7.12% in test [2]; 25.4% in [3]; 4.62% in [4]; 26.6% in test [5]; 7.16% in test [6]. For the same compound, the inhibition came to 28.7% in [7], 4.29% in test [8], 36.9% in test [9] and 2.2% in test [10].

In the case of `NC(=O)c1cccc(Nc2nccc(Nc3cccc4[nH]ncc34)n2)c1`, the inhibition is 23.7% in test [1]; -0.82% in [2]; 5.05% in [3]; 1.84% in test [4]; 14.1% in test [5]; 0.2% in [6]. Further, the inhibition was 0.3% in test [7], 1.19% in [8], 27.8% in test [9] and 0.15% in test [10].

On to `CC1=C(C(=O)Nc2ccc3[nH]ncc3c2)C(c2ccc(F)cc2)NC(=O)N1` (stereo not given), for which the inhibition in test [1] is -0.84%; in [2], 1.79%; in [3], 4.05%; in test [4], 0.41%; in [5] it was 3.23%; in test [6], -2.46%. Besides, the inhibition in [7] is 4.38%; in test [8], -0.24%; in test [9], 0.68%; in [10], 3.34%.

Consider `CCN1CCC(CC(=O)Nc2n[nH]c3nc(-c4cccs4)c(Br)cc23)CC1`, for which the inhibition in test [1] is 9.52%; in test [2], 5.84%; in test [3] it was 37%; in test [4], 0.96%; in [5], 2.52%; in [6], 30.9%. The inhibition was 70.8% in [7], -1.44% in test [8], 2.75% in test [9] and 0.48% in test [10].

As for `COc1ccccc1Nc1ncc(-c2ccccc2)o1`, the inhibition in test [1] is -1.14%; in test [2], 0.89%; in test [3], 2.21%; in [4], 0.04%; in [5], 1.68%; in test [6], -0.22%. In addition, the inhibition in [7] was -0.99%; in test [8], 0.98%; in test [9], 0.86%; in test [10], 1.23%.

For the origin of these results see ChEMBL document CHEMBL1961873, “Compounds: GSK PKIS; Assays: Nanosyn kinase panel” (2012).
